From PubChem BioAssay AID651789 (National Center for Advancing Translational Sciences (NCATS), 2012)
Results filed as inconclusive are left out. A number with no mark means an inactive call. Calls of active or inactive are those of the source. Calls follow the shape of the dose curve; as a rule, active = well fitted inhibition curve with a large enough effect; inconclusive = small, poorly fitted or top-dose-only effect; inactive = no such curve, though single readings can be large or run the other way.

Assay: Acumen qHTS Assay for Inhibitors of the mTORC1 Signaling Pathway in WT MEF Cells: Hit Validation; also: nearly all actives have a fitted effect of over 60% in size;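 as to activity change, negative = inhibition: phospho-rpS6 Ser235/236 immunofluorescence normalised to propidium iodide cell stain; percent of cells above a cutoff set by 7.5 nM rapamycin treated wells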
Details: Acumen imaging; series mostly up to 37.3 µM; activity change, negative = inhibition: at the top concentration
Method in brief: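 Read-out is immunofluorescent phospho-rpS6 (Ser235/236) normalised to PI-stained cell number, reported as % active cells using a 7.5 nM rapamycin threshold. Cells: WT or Tsc2-/-, p53-/- MEFs, compound-exposed 24 h at 37C; PI count also tracks viability.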
Potency is read from the fitted curve at half-maximal effect.

Row | SMILES | Potency | activity change, negative = inhibition [%]
1 | CC(C)S(=O)(=O)c1oc(-c2ccc(F)cc2)nc1S(=O)(=O)c1ccc(F)cc1 | 521 nM (active) | 
2 | Cc1ccc(-c2nn(C)c(=O)c3ccccc23)cc1S(=O)(=O)NCCCN(C)C |  | 5.16
3 | CCC(C(=O)N1CCN(c2cccc(C)c2C)CC1)n1nc(C)c2sc3ccccc3c2c1=O (stereo not given) |  | 23.3
4 | Cc1cccc(-n2cnc3cc(C(=O)NC4CCCCCC4)ccc32)c1 | 5210 nM (active) | 
5 | Cc1ccc(-c2cc(C(=O)N3CCN(c4ccccc4)CC3)c3ccccc3n2)cc1C |  | -2.1
6 | CCCc1oc2ccc(NS(=O)(=O)c3ccc(OC)cc3)cc2c1C(=O)OCC | 585 nM (active) | 
7 | CCOc1ccc(CCNCc2c(C(=O)O)n(Cc3ccc(C)cc3)c3cc(OC)ccc23)cc1 |  | -1.53
8 | Cc1ccc(S(=O)(=O)c2nnn3c2nc(NCc2cccs2)c2sccc23)cc1 |  | 1.95
9 | Cc1cccc(NC(=O)c2c(N)sc3c2CCC(C)C3)c1 (stereo not given) |  | -17.2
10 | Cn1nc(-c2ccc(OCC(=O)Nc3ccc(Cl)cc3)cc2)c2ccccc2c1=O |  | -23.6
11 | Cc1c(C(=O)OCCOc2ccccc2)[nH]c2c1C(=O)CC(c1ccccc1)C2 (stereo not given) | 65.6 nM (active) | 
12 | Cc1cccc(Cn2cc(C(=O)Nc3ccc(F)c(C(F)(F)F)c3)ccc2=O)c1 |  | 0.763
13 | CCOc1ccc(NC(=O)N(Cc2c[nH]c3ccccc23)C2CCCCCC2)cc1 |  | -4.58
14 | CCC(C)Sc1oc(-c2ccco2)nc1S(=O)(=O)c1ccc(C)cc1 (stereo not given) |  | -0.763
15 | Cc1noc(/C=C/N(C)C)c1S(=O)(=O)N1CCCC(C(=O)Nc2ccc(F)cc2F)C1 (stereo not given) | 1850 nM (active) | 
